Shown are actives, neighbours in structure and some others; about 4.8% of the full set was active somewhere.
DAX1 inh-1 – DAX1 (NR0B1) inhibitors, primary screen, cell-based, HEK293, Gal4-DAX1, luciferase luminescence; Nuclear receptor subfamily 0 group B member 1 (Homo sapiens), P51843; HEK293 Gal4-DAX1 luciferase reporter; inhibition, % at 6.75 µM; actives 0.99% (n = 340,000);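 active means inhibition above the mean over all tested compounds plus 3 SD, cut at about 4.2% in these data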;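 further: 0% = DAX1-transfected cells with DMSO and 100% = empty-vector control cells with DMSO; inhibition shows as a rise in luminescence from relieved DAX1 repression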
Target sequence (P51843 207-470 limits assumed): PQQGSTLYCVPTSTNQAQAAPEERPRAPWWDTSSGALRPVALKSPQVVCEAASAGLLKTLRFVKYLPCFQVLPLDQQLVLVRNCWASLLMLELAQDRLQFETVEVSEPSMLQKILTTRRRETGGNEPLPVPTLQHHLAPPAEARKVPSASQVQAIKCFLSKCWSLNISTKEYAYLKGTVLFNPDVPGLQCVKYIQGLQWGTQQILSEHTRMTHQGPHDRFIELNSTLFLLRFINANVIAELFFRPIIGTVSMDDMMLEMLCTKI
DAX1 inh-2 – DAX1 (NR0B1) inhibitors on StAR promoter, primary screen, cell-based, luminescence, SF-1 (NR5A1), full-length DAX-1 | AID 652010, 2013 | inhibition, % at 6.8 µM | HEK293T StAR-luciferase reporter, SF-1/DAX-1 repression relief | actives 1.1% (n = 370,000);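 active means inhibition above the mean over all tested compounds plus 3 SD, cut at about 3.6% in these data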;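 further: 0% = DAX-1 cells with DMSO and 100% = cells lacking DAX-1 with DMSO; higher inhibition means more luminescence from relief of DAX-1 repression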
hgDAF-12 ag – H. glycines DAF-12 receptor agonists, primary screen, cell-based, luminescence, HEK293, GAL4 fusion, UAS-luciferase. Nuclear hormone receptor DAF-12 (Heterodera glycines), GAL4 fusion. HEK293 GAL4-hgDAF12 UAS-luciferase reporter, agonist luminescence; normalized to butyrate control. activation, % at 6.8 µM. actives 1.8% (n = 370,000). AID 687014, 2013;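 active means activation above a cutoff set at the mean of all screened compounds plus 3 SD, cut at about 10% in these data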;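 further: 0% = DMSO wells and 100% = sodium butyrate wells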
SMARCA2 act – SMARCA2 (BRM) function activators, primary screen, cell-based, luminescence, high throughput; activation, % at 9.1 µM; MG213 cells, MMTV-luciferase reporter, dexamethasone, overnight; actives 1% (n = 370,000); AID 652017, 2013; in the data active means activation above about 7.8%;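 further: 0% = vehicle wells and 100% = reference activator wells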
hcDAF12 agonist – H. contortus DAF-12 nuclear receptor activators, primary screen, cell-based, luminescence, HEK293, lit1-tk-luc reporter; HEK293 hcDAF-12 lit1-tk-luc reporter; 0% DMSO, 100% Δ7-dafachronic acid; activation, % at 6.8 µM; actives 1.4% (n = 370,000); AID 652067, 2013;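 active means activation above the mean of all tested compounds plus 3 SD, cut at about 5.5% in these data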;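 further: 100% = response to 3 µM Δ7-dafachronic acid high control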
ssDAF12 agonist – S. stercoralis DAF-12 nuclear receptor activators, primary screen, cell-based, luminescence, HEK293, GRIP1 co-expression, lit1-tk-luc. Nuclear hormone receptor DAF-12 (Strongyloides stercoralis). HEK293 ssDAF-12/GRIP1 lit1-tk-luc reporter; % of 3 µM dafachronic acid response. activation, % at 6.8 µM. actives 1% (n = 370,000);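 active means activation above the mean over all tested compounds plus 3 SD, cut at about 0.9% in these data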;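 further: 0% = DMSO-only wells and 100% = 3 µM delta7-dafachronic acid wells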
* = called active by the depositor; · = no result shown.

SMILES | DAX1 inh-1 | DAX1 inh-2 | hgDAF-12 ag | SMARCA2 act | hcDAF12 agonist | ssDAF12 agonist
COc1ccc(Nc2nccc(-c3ccc(C#N)cc3)n2)cc1 | -0.5 | -1.1 | 0.8 | -3.5 | -3.8 | -2.0
COc1cc(OC)c2c(-c3cccc(-c4ccc(OC)c(OC)c4)c3)cc(=O)oc2c1 | -0.4 | 0.9 | 1.3 | -0.4 | -1.7 | -0.5
CCOC(=O)c1c(CSC(=N)N)n(-c2ccccc2)c2cc(Br)c(OC(C)=O)cc12 | 4.3* | 0.9 | -1.1 | -0.9 | -1.1 | -0.7
O=C(O)COn1c(-c2ccc(Cl)cc2)nc2ccc(Cl)cc21 | 1.1 | 1.3 | 5.4 | 2.1 | 6.2* | 0.1
CCOC(=O)c1c(NC(=O)CSc2nc3cc(Cl)ccc3s2)sc(C(C)=O)c1C | · | -0.2 | 1.1 | 1.7 | 5.8* | -0.9
CCN1CCN(C(c2cccc(OC)c2)c2sc3nc(C)nn3c2O)CC1 (configuration not stated) | -0.8 | -0.1 | 0.1 | 0.1 | -0.3 | -1.2
CCCCn1c(=O)c(CCC(=O)OCC(=O)Nc2cccc3ccccc23)nc2ccccc21 | -0.5 | -0.3 | -1.6 | -1.2 | 1.5 | 1.6*
O=C(COC(=O)c1ccccc1O)Nc1cccnc1Cl | -0.2 | -0.7 | -0.9 | -3.1 | -0.2 | -1.5
CS(=O)(=O)c1ccc(Cl)c(NC(=O)CN2CCCC2c2ccc3c(c2)OCCCO3)c1 (configuration not stated) | 0.4 | -2.5 | 10.9* | -2.6 | -1.2 | -1.0
COc1ccc(/C=C2\Cc3ccccc3C2=O)cc1OC | 0.6 | 0.0 | 3.1 | 6.2 | -0.3 | -1.0
CC(=O)Nc1ccc(C=NNc2ccc([N+](=O)[O-])cc2S(=O)(=O)Nc2ccccc2C(=O)O)cc1 | 0.8 | 3.9* | -2.1 | -3.6 | -0.9 | -1.0
Cc1cc(SCC(=O)O)nc2ccccc12 | -0.9 | -0.3 | -0.3 | 0.1 | -0.4 | -0.5
CCCc1cc(=O)oc2cc(OCC(=O)N3CCC(C(N)=O)CC3)ccc12 | 6.3* | -1.1 | 0.3 | 0.7 | 0.5 | -1.2
CC(=O)NCCC(=O)Nc1nc(-c2ccc3ccccc3c2)cs1 | 0.7 | 0.2 | 1.2 | -3.8 | -0.4 | 0.8
O=C(Nc1nccs1)C1(C(=O)C2CC2)CC(c2ccccn2)=NO1 (configuration not stated) | · | 1.0 | 6.4 | 1.7 | 3.0 | 1.0*
COCCCNC(=O)/C=C/c1c(Cl)cccc1Cl | -0.3 | -0.1 | 4.5 | 0.2 | -1.4 | -1.1
Cc1cccc(OCc2nnc(SCC(=O)Nc3cccc(C(=O)N4CCOCC4)c3)n2C)c1 | -1.1 | -0.7 | -2.3 | -0.2 | -1.9 | -0.8
CCn1c(SCC(=O)Nc2ccc(C(C)=O)cc2)nc2c([nH]c3ccccc32)c1=O | -0.1 | 1.5 | 4.2 | -4.7 | 5.8* | 0.3
O[C@H]1C[C@H](c2ccccc2)N(CC2CCCCC2)C[C@@H]1n1cc(C2CC2)nn1 | 0.1 | 3.7* | 5.4 | 1.2 | 0.9 | -0.1
c1ccc2nc3c(nc2c1)OCC1CCCCN31 (configuration not stated) | 3.7 | 1.3 | 7.6 | 4.3 | 6.2* | 0.8
CCS(=O)(=O)N1CCC(C(=O)Oc2ccc(Br)cc2)CC1 | -2.1 | 0.9 | 1.9 | 0.5 | -0.6 | -1.1
Cc1ccc(/C=C2/NC(=O)N(Cc3ccccc3)C2=O)o1 | -0.4 | 0.0 | -0.8 | -0.8 | -1.0 | -0.4
Cc1cc(C)c2[nH]c(=O)c(CN(CC3CCCO3)C(=O)c3cnccn3)cc2c1 (configuration not stated) | -0.1 | 0.1 | -1.1 | -1.7 | -1.0 | -0.9
O=C(CNC(=O)c1ccc2c(c1)OCCO2)N/N=C/c1ccc(Cl)cc1 | -1.3 | -0.5 | 0.9 | -2.3 | 0.2 | -1.2
CCCCC(=O)Nc1ccc(C(=O)Nc2nnc(COC)s2)cc1 | 0.6 | 0.0 | -3.0 | 7.8* | 0.4 | -1.8
SMILES | DAX1 inh-1 | DAX1 inh-2 | hgDAF-12 ag | SMARCA2 act | hcDAF12 agonist | ssDAF12 agonist
Clc1ccc(-c2nc(-c3ccccn3)no2)cc1Cl | 2.4 | 3.6* | 12.4* | 2.2 | 3.8 | 0.4
CC(=O)C1C(c2ccc(Br)cc2)c2c(noc2C)CC1(C)O (configuration not stated) | -2.6 | -0.2 | -0.1 | -1.0 | -1.1 | -1.2
Cc1ccc(NC(=O)c2cccs2)cc1 | 1.6 | 2.0 | 8.8 | 4.2 | 4.3 | -0.5
CNC(=S)Nc1cccc(C(=O)O)c1 | 2.2 | 0.3 | 0.7 | 4.1 | 2.9 | 1.4*
O=C(NCc1cccs1)c1noc2c1CCCCC2 | 1.1 | 0.9 | 10.5* | 1.4 | -0.2 | -1.2
Cc1cc2cc(CN3C(=O)c4ccccc4C3=O)ccc2n1C | 0.9 | -0.8 | 5.1 | 2.6 | 6.1* | -0.3
Cc1ccc(NC(=O)c2ccc(S(=O)(=O)N3CC(C)CC(C)C3)cc2)cc1S(=O)(=O)N1CCOCC1 (configuration not stated) | -0.3 | -1.0 | 0.0 | -0.7 | -1.8 | -1.3
O=C(O)c1ccc(-c2nc3ccccc3s2)o1 | -3.4 | 0.9 | 4.7 | 7.7 | 1.6 | -0.9
CC(C)CC(=O)Nc1ccccc1N1CCN(c2ccccc2)CC1 | 1.2 | -0.4 | 2.1 | 3.9 | -0.2 | -1.0
Cc1cc(C)cc(N2CC(C)Cn3c2nc2c3c(=O)[nH]c(=O)n2C)c1 (configuration not stated) | 0.0 | 0.1 | -0.4 | -3.5 | -1.5 | -0.9
O=C(c1ccc(Br)s1)N1CCc2ccccc2C1 | 1.9 | 3.9* | 2.3 | 2.1 | 2.3 | -0.6
CCCn1c(-c2ccc[nH]c2=O)nc2cc(C)c(C)cc21 | 4.4* | 2.7 | 8.1 | 2.1 | 3.4 | 1.1*
Brc1ccccc1-n1nnc(-c2cnc3ccccc3c2)n1 | 1.1 | 5.2* | 12.8* | 5.7 | 17.4* | 3.5*
CSc1nc2ccc(NC(=O)c3ccc(=O)[nH]c3)cc2s1 | -1.7 | -0.3 | 0.1 | -2.5 | -0.1 | -1.0
COCCN(Cc1ccccc1)C(=O)c1ccc2c(c1)NC(=O)CS2 | 0.7 | 2.8 | 2.5 | -3.2 | 0.6 | -0.2
COc1ccccc1N1CCN(c2ncnc3nc[nH]c23)CC1 | -0.1 | -1.0 | -1.4 | 7.9* | -3.2 | -1.3
O=C(NCc1ccco1)c1ccccc1Nc1ccc(F)cc1 | 0.9 | -0.2 | -1.5 | 3.7 | -0.2 | -1.3
C/C(=N\N1CCN(Cc2ccc(Cl)cc2)CC1)c1ccc(F)cc1 | 4.5* | -0.7 | -1.7 | -5.1 | 4.4 | -1.2
O=[N+]([O-])c1ccc2nc(-c3ccncc3)[nH]c2c1 | 2.8 | 0.3 | 4.2 | -1.3 | 2.0 | -1.1

Screening results deposited in PubChem by The Scripps Research Institute Molecular Screening Center.
